Source: PubChem BioAssay (Tox21)
Records with an inconclusive call do not appear. Calls of active or inactive are those of the source. Unless noted, calls come from the whole dose curve; as a rule, active = well fitted curve in the direction sought with a large enough effect in the repeat runs; inconclusive = weak or mixed curves; inactive = no such curve, though single readings can be large; an effect the other way counts as inactive or inconclusive.

Key:
[1] = qHTS assay to identify small molecule antagonists of the vitamin D receptor (VDR) signaling pathway - cell viability counter screen (AID 743225); note: nearly all actives have a fitted effect of over 50% in size
Procedure, shortened: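 Cytotoxicity toward the VDR-bla HEK 293T line was scored by ATP-based CellTiter-Glo luminescence, read in the wells already used for the beta-lactamase readout after 16 h compound treatment under 3 nM 1-alpha,25-dihydroxyvitamin D3 stimulation.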

[2] = qHTS assay to identify small molecule agonists of the NFkB signaling pathway (AID 1159509; active = well fitted curve in the direction sought with a large enough effect in the signal ratio in the repeat runs, not every such curve was filed as active; the % refers to the signal ratio; note: series mostly up to about 61 µM)
Procedure, shortened: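 NFkB-bla ME-180 cells with a beta-lactamase reporter under an NF-kB response element were plated overnight, treated with compounds in DMSO for 5 hr at 37 C, then loaded with FRET substrate for 1.5 hr at room temperature.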

[3] = qHTS assay to identify small molecule agonists of the NFkB signaling pathway - cell viability counter screen (AID 1159515; calls by dose curve; note: series mostly up to about 61 µM; nearly all actives have a fitted effect of over 55% in size)
Procedure, shortened: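 5 hr compound treatment of NFkB-bla ME-180 cells (2,000/well, seeded overnight beforehand), followed by reporter substrate for 1.5 hr. CellTiter-Glo added afterward; luminescence after 30 min RT.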

[4] = qHTS assay to identify small molecule agonists of the endoplasmic reticulum stress response signaling pathway (AID 1159516; active = well fitted activation curve with a large enough effect in the signal ratio in the repeat runs, not every such curve was filed as active; the % refers to the signal ratio)
Procedure, shortened: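 Reporter HeLa cells (ESRE-beta-lactamase) underwent 5 hr compound incubation at 37 C and 5% CO2 in quantitative HTS format. Detection followed 2 hr of FRET substrate loading at room temperature.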

[5] = qHTS assay to identify small molecule agonists of the endoplasmic reticulum stress response signaling pathway - cell viability counter screen (AID 1159517; calls by dose curve;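 note: HeLa cells carrying an ER stress response element beta-lactamase reporter; series mostly up to about 61 µM; nearly all actives have a fitted effect of over 50% in size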)
Procedure, shortened: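 Luminescence readout: CellTiter-Glo, 30 min RT, same wells as the ESRE-bla reporter read. HeLa ESRE-bla, 1,500 cells/well, o/n 37 C; cpd 5 hr 37 C/5% CO2.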

[6] = qHTS assay to identify small molecule antagonists of the retinoid-related orphan receptor gamma (ROR-gamma) signaling pathway - cell viability counter screen (AID 1159520); note: nearly all actives have a fitted effect of over 50% in size
Procedure, shortened: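 Tet-on ROR gamma CHO cells (1,000/well) were plated 4 hr, given compounds in DMSO for 2 hr at 37 C, then induced with 1 uM final doxycycline for 16 hr. Viability was read as ATP by CellTiter-Glo luminescence after 30 min.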

[7] = qHTS assay to identify small molecule agonists of the AP-1 signaling pathway - cell viability counter screen (AID 1159525; calls by dose curve; note: nearly all actives have a fitted effect of over 55% in size)
Procedure, shortened: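 ME-180 AP-1-bla, 2500 cells/well, Opti-MEM + 0.5% dialyzed FBS; overnight 37 °C; cpd 15-pt titration, 5 h 37 °C; CellTiter-Glo 30 min RT; luminescence read; normalised to TOAB and DMSO controls.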

[8] = qHTS assay to identify small molecule agonists of the AP-1 signaling pathway (AID 1159526; calls by dose curve)
[9] = qHTS assay to identify small molecule agonists of the RXR signaling pathway - cell viability counter screen (AID 1159529); note: series mostly up to about 77 µM; nearly all actives have a fitted effect of over 50% in size
Procedure, shortened: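 Tox21 10K compounds were tested for cytotoxicity against GeneBLAzer RXR-alpha HEK 293T cells grown in 2% charcoal-stripped FBS. Exposure lasted 16 hr at 37 C, 5% CO2; viability read by CellTiter-Glo luminescence.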

[10] = qHTS assay to identify small molecule antagonists of the retinoid acid receptor (RAR) signaling pathway - cell viability counter screen (AID 1159551); note: nearly all actives have a fitted effect of over 35% in size
Procedure, shortened: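 Seed C3RL4 cells; next day add compound, then retinol to 1 uM final; incubate 6 h at 37 C; add CellTiter-Glo; read luminescence after 30 min at RT.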

[11] = qHTS assay to identify small molecule antagonists of the estrogen related receptor (ERR) signaling pathway - cell viability counter screen (AID 1224818);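 note: series mostly up to about 46 µM; viability measured after 17.5 h of compound exposure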
Procedure, shortened: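 In the same ERR cell assay, compound-treated wells (17.5 h, 37 C) were multiplexed with a fluorogenic viability reagent, CellTiter-Fluor, read after 30 min to flag cytotoxic substances.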

[12] = qHTS assay to identify small molecule antagonists of the estrogen related receptor (ERR) signaling pathway (AID 1224819)
Procedure, shortened: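 qHTS in ERR cells, 2,000/well, 1536 format. Cpd (DMSO) added after 6 h settle, 18 h 37 C. One-Glo luminescence, 30 min RT.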

[13] = system: estrogen-related receptor alpha (ERRalpha) with PGC-1alpha coactivator, human; assay: qHTS assay to identify small molecule antagonists of the estrogen related receptor signaling pathway with the pleiotropic PPARgamma coactivator (PGC) (AID 1224821; calls by dose curve)
Procedure, shortened: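 Cells engineered for PGC/ERR signalling (line from NTP) were plated 6 h at 37 C/5% CO2, then exposed to DMSO-dissolved compound for 18 h at 37 C. Luciferase activity was read by One-Glo luminescence after 30 min at room temperature.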

[14] = qHTS assay to identify small molecule antagonists of the estrogen related receptor signaling pathway with the pleiotropic PPARgamma coactivator (PGC) cell viability counter screen (AID 1224822; note: series mostly up to about 46 µM)
Procedure, shortened: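 Compounds in DMSO, with positive and negative controls, were applied to PGC/ERR cells (2,000/well) and left 17.5 h at 37 C before CellTiter-Fluor detection.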

[15] = qHTS assay to identify small molecule agonists of the estrogen related receptor signaling pathway with the pleiotropic PPARgamma coactivator (PGC) (AID 1224823)
Procedure, shortened: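 PGC/ERR reporter cells were seeded, rested 6 h at 37 C/5% CO2, then exposed to compounds in DMSO by pin transfer for 18 h at 37 C. Luciferase activity was read as luminescence after One-Glo reagent and 30 min at room temperature.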

[16] = target: Nuclear receptor ROR-gamma (Homo sapiens) (UniProt P51449); assay: qHTS assay to identify small molecule antagonists of the retinoid-related orphan receptor gamma (ROR-gamma) signaling pathway (AID 1159521)
Procedure, shortened: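 Readout: ONE-Glo luciferase luminescence, 30 min at room temperature. System: Tet-on RORγ CHO, RORE-LUC. Sequence: compound 2 h, doxycycline 1 uM final, 16 h at 37 C.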

[17] = target: Retinoic acid receptor RXR-alpha (Homo sapiens) (UniProt P19793); assay: qHTS assay to identify small molecule agonists of the RXR signaling pathway (AID 1159527; calls by dose curve; note: nearly all actives have a fitted effect of over 35% in size)
Chain of Retinoic acid receptor RXR-alpha (Homo sapiens) (P19793 whole entry, looked up): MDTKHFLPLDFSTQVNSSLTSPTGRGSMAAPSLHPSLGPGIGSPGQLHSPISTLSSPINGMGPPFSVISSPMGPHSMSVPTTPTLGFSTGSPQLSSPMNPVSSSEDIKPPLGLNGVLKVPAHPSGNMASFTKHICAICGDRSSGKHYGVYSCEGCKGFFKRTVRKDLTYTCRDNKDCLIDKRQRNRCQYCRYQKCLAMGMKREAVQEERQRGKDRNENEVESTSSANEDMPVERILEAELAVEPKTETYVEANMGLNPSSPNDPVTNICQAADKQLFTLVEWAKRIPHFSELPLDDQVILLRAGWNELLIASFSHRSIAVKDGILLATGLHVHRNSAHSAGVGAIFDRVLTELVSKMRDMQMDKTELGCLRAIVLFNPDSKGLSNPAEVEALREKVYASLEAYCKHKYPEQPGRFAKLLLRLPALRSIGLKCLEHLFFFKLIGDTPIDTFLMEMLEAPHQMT
Procedure, shortened: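 Reporter activation is measured as beta-lactamase activity via FRET substrate cleavage (emission 460/530 nm) in HEK 293T cells expressing an RXR-alpha-driven bla construct, following 16 hr compound exposure at 37 C.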

[18] = qHTS assay to identify small molecule antagonists of the retinoic acid receptor (RAR) signaling pathway (AID 1159552; note: nearly all actives have a fitted effect of over 50% in size)
Procedure, shortened: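 Overnight-plated C3RL4 reporter cells get compound, then retinol to 1 uM final; plates sit 6 hr at 37 C, 5% CO2. A luciferase reagent is added and light output recorded after 30 min at room temperature.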

[19] = qHTS assay to identify small molecule agonists of the retinoic acid receptor (RAR) signaling pathway (AID 1159553)
Procedure, shortened: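 Activation of retinol signaling was monitored via a RARE luciferase reporter in C3RL4 cells. After 6 hr compound treatment at 37 C, detection reagent was added for 30 min at room temperature before luminescence reading.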

Measured: Potency

O=C(Nc1ccccc1)c1cc([N+](=O)[O-])ccc1Cl
not listed: [16] | [17] | [18] | [19]
inactive: all other assays above

OCCc1ccncc1
not listed: [7] | [8] | [11] | [12] | [13] | [14] | [15]
inactive: all other assays above

CO[C@@H]1COCC[C@@H]1N[C@@H]1CC[C@@](C(=O)N2CCc3ncc(C(F)(F)F)cc3C2)(C(C)C)C1
inactive: [1] | [2] | [3] | [4] | [5] | [6] | [7] | [8] | [9] | [10]

OCCCO
not listed: [4] | [11] | [12] | [13] | [14] | [15] | [17] | [19]
inactive: all other assays above

COc1cc(CNC(=O)CCCC/C=C/C(C)C)ccc1O
inactive: [1] | [2] | [3] | [5] | [6] | [16] | [8] | [9] | [18]

O=C(OCCN1CCOCC1)c1cccnc1Nc1cccc(C(F)(F)F)c1
inactive: [1] | [2] | [3] | [5] | [6] | [16] | [7] | [8] | [9] | [10]

CC(O)CN (centres undefined)
not listed: [4] | [11] | [12] | [13] | [14] | [15] | [17] | [18]
inactive: all other assays above

Clc1nc2ccccc2nc1Cl
inactive: [1] | [2] | [3] | [5] | [6] | [16] | [7] | [8] | [9] | [19]

CC(=O)Nc1ccccc1O
inactive: [1] | [2] | [3] | [5] | [6] | [16] | [7] | [8] | [9] | [10]

Cc1ccc(Cl)c(OCC(O)CNC(C)(C)C)c1 (centres undefined)
not listed: [4] | [8] | [10] | [11] | [12] | [13] | [14] | [15]
inactive: all other assays above

C[C@H]1C[C@H]2[C@@H]3CCC4=CC(=O)C=C[C@]4(C)[C@@]3(F)[C@@H](O)C[C@]2(C)[C@@]1(O)C(=O)COP(=O)(O)O
inactive: [1] | [2] | [3] | [5] | [6] | [16] | [8] | [9] | [10]

CCCCCCCCCCCCSCCOCCO
not listed: [4] | [10] | [11] | [12] | [13] | [14] | [15] | [17]
inactive: all other assays above
